# Screens: PubChem, National Center for Advancing Translational Sciences (NCATS)
# Shown are actives, neighbours in structure and some others; about 9.3% of the full set was active somewhere.
# NPC1 promoter act = activates the NPC1 promoter; Huh7 NPC1 promoter luciferase reporter, 24 h; Potency, µM (series often up to 9.22 µM), for inactives: top-dose activation, actives largely listed as activators; 320,000 tested, 2.4% active; AID 485313; further: % of control where 0% means no effect; nearly all actives have a fitted effect of over 60% in size
#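 Huh7 reporter cells (NPC1 promoter driving luciferase) are dosed with compound for 24 h at 37 °C, 5% CO2; luciferase detection reagent is then added and luminescence measured after 10 min at ambient temperature.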
# Rab9 promoter act = activates the Rab9 promoter; Huh7 Rab9 promoter-luciferase reporter, luminescence, 24 h; Potency, µM (top dose mostly 9.22 µM), for the others: top-dose activation, negative = inhibition, usual class: activators; 320,000 tested, 2.8% active; AID 485297; further: % of control where 0% means no effect; nearly all actives have a fitted effect of over 60% in size
#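 Steps: seed 1500 Huh7 Rab9-luc cells per well, rest 2 h at 37 °C; add compound in DMSO; incubate 24 h; add luciferase reagent, 10 min ambient; read luminescence.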
# SMN2 splice up = enhancers of SMN2 splice variant expression | Potency, µM (series often up to 46.1 µM), for the others: at the highest dose activity change, positive = activation, hits mostly activators | HEK293 SMN2-luciferase splicing reporter, luminescence, 30-36 h | 210,000 tested, 2.8% active | AID 1458; further: % of control where 0% means no effect; nearly all actives have a fitted effect of over 55% in size
#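 HEK293 cells carry an SMN2 minigene-luciferase reporter in which exon 7 inclusion puts luciferase in frame. Cells were seeded at 2000 cells/well, attached for 10-12 hours, then exposed to compounds for 30-36 hours at 37C before ONE-Glo luminescence.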
# ELG1 genotox = inducers of genotoxicity in HEK293T ELG1-luciferase cells; HEK293T ELG1-luciferase reporter, luminescence, 16 h; Potency, µM (titrated, usually from 46 µM), for inactives: top-dose activity change, positive = activation, hits mostly activators; 330,000 tested, 1.3% active; further: % of control where 0% means no effect; nearly all actives have a fitted effect of over 60% in size
#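 Screening used a luciferase reporter fused to human ELG1 in HEK293T cells. Luminescence was read on a CCD plate imager after 16 hr exposure and 30 min ONE-Glo incubation.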
# FLuc counter = inhibits or activates purified firefly luciferase, miR-21 counter-screen. P08659. purified FLuc, Km substrates, luminescence inhibition. Potency, µM (series often up to 57.5 µM), inactives show top-dose activity change, negative = inhibition, usual class: inhibitors. 360,000 tested, 6.9% active. AID 588342;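 further: plate controls were vehicle for no effect and reference inhibitor for full effect; nearly all actives have a fitted effect of over 55% in size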
# Target sequence (P08659 whole entry, looked up): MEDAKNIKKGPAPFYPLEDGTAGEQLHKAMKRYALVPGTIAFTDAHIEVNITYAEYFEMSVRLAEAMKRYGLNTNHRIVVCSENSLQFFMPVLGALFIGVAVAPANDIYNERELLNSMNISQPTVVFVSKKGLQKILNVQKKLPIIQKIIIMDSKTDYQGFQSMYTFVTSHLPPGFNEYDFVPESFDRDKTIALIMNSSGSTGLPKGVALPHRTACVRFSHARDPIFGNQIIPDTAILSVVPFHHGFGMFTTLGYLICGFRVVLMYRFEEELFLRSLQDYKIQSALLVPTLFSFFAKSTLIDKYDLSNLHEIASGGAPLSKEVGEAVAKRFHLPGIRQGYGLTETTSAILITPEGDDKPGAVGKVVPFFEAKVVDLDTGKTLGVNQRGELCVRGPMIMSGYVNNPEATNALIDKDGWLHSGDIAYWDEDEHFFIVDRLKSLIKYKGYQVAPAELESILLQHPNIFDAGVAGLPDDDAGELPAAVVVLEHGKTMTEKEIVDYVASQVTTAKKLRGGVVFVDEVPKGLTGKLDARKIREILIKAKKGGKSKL
#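 Purified P. pyralis luciferase (10nM final) with 10uM D-luciferin and 10uM ATP (Km levels) in 50mM Tris acetate pH 7.5, 10mM Mg acetate, 0.01% Tween-20, 0.05% BSA; qHTS 6-point titration, ~60 µM downward; luminescence read.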
# ELG1 repair inh = inhibitors of ELG1-dependent DNA repair in HEK293T cells | HEK293T ELG1-luciferase reporter, luminescence, 16 h; DNA damage induced by 5-fluorouridine | Potency, µM (titrated, usually from 46.1 µM), for inactives: at the top dose activity change, negative = inhibition, actives largely listed as inhibitors | 330,000 tested, 2.3% active; further: on the % scale 0 is the no-effect control and ±100 the full control effect; nearly all actives have a fitted effect of over 55% in size
#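 In this reporter screen, reduction of luminescence relative to DMSO vehicle indicated activity. Compounds and 5-fluorouridine were added together to 2,000 cells per well, incubated for 16 hr at 37 °C, then developed with ONE-Glo.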
# Numbers without * were called inactive; ? = inconclusive; nt = no result shown; [ ] = another dose, or the depositor's remark. The call rests on the fitted dose curve; in most records, active means well fitted curve in the direction sought with a large enough effect; inconclusive means small, poorly fitted or top-dose-only effect, or another doubt; inactive means no such curve, though single readings can be large; an effect the other way counts as inactive or inconclusive. Potency means the concentration at half of the fitted maximal effect.
SMILES,NPC1 promoter act,Rab9 promoter act,SMN2 splice up,ELG1 genotox,FLuc counter,ELG1 repair inh
Cn1cc([N+](=O)[O-])c(C(=O)Nc2ccc(-c3nc4ccccc4o3)cc2)n1,?,?,nt,?,?,15%
CCOC(=O)CNc1ncnc2c1nnn2C,nt,nt,nt,nt,1%,nt
COC(=O)c1c(NC(=O)Cc2cccs2)sc(C(=O)N2CCCCC2)c1C,-3%,-3%,-12%,-1%,-7%,26µM*
Cc1cccc(C(=O)Nc2nc3ccc(S(C)(=O)=O)cc3s2)c1,2.2µM*,?,nt,?,2.1µM*,?
COc1cc(C(=O)OCCCOC(=O)c2cc(OC)c(OC)c(OC)c2)cc(OC)c1OC,-5%,4%,nt,-2%,5%,-7%
CS(=O)(=O)N1CCC2(CC1)CN(c1ccccn1)C2,nt,nt,-8%,nt,nt,nt
COCc1[nH]nc2c1C(c1cc(OC)c(O)c(OC)c1)C(C#N)=C(N)O2 (centres undefined),3%,12%,-19%,2%,-5%,18µM*
Clc1ccc(N=NN2CCOCC2)cc1,18%,21%,nt,?,17µM*,?
O=C1NC(=Nc2ccc(O)cc2)S/C1=C\C=C\c1ccco1,-22%,-13%,nt,?,-2%,?
CC(/C=N/NC(=O)c1ccncc1)=C\c1ccccc1,19%,-2%,-7%,6%,7.6µM*,?
CN(c1ccccc1)S(=O)(=O)c1cccc(C(=O)Nc2ccc(N3CCOCC3)cc2)c1,-5%,-8%,nt,-3%,-8%,18µM*
Cc1nc2ccc(NC(=O)Cc3cccs3)cc2s1,4µM*,2.5µM*,?,?,7.6µM*,?
COC(=O)c1[nH]c2ccc(C)cc2c1NC(=O)CN1CCN(Cc2ccccc2)CC1,-1%,-3%,-25%,-10%,2%,8.2µM*
Cc1ccc(C)c(Cn2c(=O)n(CCCCC(=O)NCc3ccccc3Cl)c(=O)c3ccccc32)c1,nt,nt,4%,nt,-1%,nt
O=C1CCC(C(=O)O)N1 (centres undefined),-3%,-3%,nt,7%,3%,-4%
Cc1ccc(-c2nc3cc(N)ccc3o2)c(C)c1,?,0.56µM*,?,2.6µM*,0.67µM*,?
Cc1ccc(-c2onc3ccc(C(=O)/C=C/N(C)C)cc23)cc1,3%,0%,nt,-6%,15µM*,-26%
CCOP(=O)(NC(c1ccccc1)c1nc2ccccc2[nH]c1=O)OCC (centres undefined),0%,9%,nt,0%,2%,?
Clc1ccc(/C=N/NC2=Nc3cccc4cccc2c34)cc1,0.63µM*,0.63µM*,11µM*,?,1.7µM*,?
COCCN(CCOC)c1nc(-c2ccc(Cl)cc2)nc2ccccc12,2%,6%,nt,-16%,-19%,?
CCOc1ccc(CCNC(=O)COC(=O)c2cccc(N(C)C)c2)cc1OCC,4µM*,1.6µM*,nt,1.8µM*,-13%,?
COC(=O)c1ccc2c(=O)n(CCN3CCOCC3)c(SCC(=O)Nc3ccccc3Cl)nc2c1,-1%,0%,nt,-6%,2%,-6%
O=Cc1ccc(OCc2ccccn2)cc1,-1%,-3%,16µM*,14%,?,?
COc1ccc2oc(=O)c(C(=O)Nc3ccccc3O)cc2c1,1µM*,0.4µM*,nt,0.65µM*,0.6µM*,?
COc1ccc(-c2nn(-c3ccccc3)cc2CN(C)CCn2ccnc2C)c(F)c1,-5%,-4%,nt,-6%,-9%,-4%
SMILES,NPC1 promoter act,Rab9 promoter act,SMN2 splice up,ELG1 genotox,FLuc counter,ELG1 repair inh
O=C(NCc1cccs1)c1nn(-c2ccccc2)nc1CO,nt,nt,-42%,nt,-13%,nt
Cc1cc(C(=O)NC2CCCCC2)on1,-1%,-1%,nt,3%,-4%,4%
O=C(N/N=C/c1ccc(OC(F)F)cc1)c1ccc(CSc2nc3ccccc3[nH]2)cc1,-6%,4%,-6%[1.84 µM],0%,17µM*,-18%
CC1CN(CC(O)COC(c2ccc(Cl)cc2)c2ccc(Cl)cc2)CC(C)O1 (centres undefined),3%,-3%,-34%,-2%,-8%,18µM*
Cc1ccc(Cl)cc1-n1c(CCC(=O)O)ccc1-c1cccs1,nt,nt,-5%,nt,?,nt
COc1ccc(-n2nc(C(=O)Nc3ccc(OC)c(OC)c3)c3c4ccccc4n(C)c3c2=O)cc1,-1%,0%,-4%,17%,4%,8.2µM*
O=C(COc1cccc2cccnc12)N/N=C/c1ccc(O)cc1,-4%,1%,12%,-5%,17µM*,15%
COc1ccccc1/C=C/C(=O)NCCC1=CCCCC1,4µM*,3.2µM*,11µM*,?,11µM*,?
Cc1ccc(-n2c(C)c([N+](=O)[O-])c3ccc(O)cc32)cc1,-4%,0%,nt,-10%,-3%,?
COC(=O)c1ccccc1NC(=O)COC(=O)[C@H](C)NC(N)=O,2%,3%,nt,0%,3%,-6%
CCCC(=O)Nc1ccc(NC(=O)c2ccco2)c(OC)c1,?,?,?,?,15µM*,?
O=C(COC(=O)c1cccc(-n2cnnn2)c1)c1ccc(Br)cc1,?,?,nt,?,6.7µM*,?
c1ccc2c(c1)ncc1cccn12,-1%,13%,0%,-8%,-3%,?
CCOc1cccc2sc(N(CCN(CC)CC)C(=O)c3ccco3)nc12,nt,nt,nt,nt,-8%,nt
COC(=O)c1cccc(NC(=S)NCc2ccco2)c1,4%,0%,-6%,3%,?,-12%
COc1ccc(-c2nc3sc(CCNC(=O)C(=O)Nc4cc(F)ccc4F)c(C)n3n2)cc1,nt,nt,nt,nt,-4%,nt
O=C(NCc1ccccc1)C12CC3CC(CC(C3)C1)C2,-2%,29%,-8%,-7%,-1%,0%
Cc1cc(Cn2nc(C(=O)NCc3cccs3)cc2-c2ccccc2)on1,1%,-4%,nt,-1%,3%,?
Cc1cc(C)cc(N(C(=O)CCC(=O)Nc2ccccn2)C(C(=O)NC(C)C)c2ccc(O)cc2)c1 (centres undefined),-5%,-4%,-10%,-2%,-2%,8%
Cc1ccc(C(=O)NC(=S)Nc2cccnc2Cl)cc1,2.5µM*,2.8µM*,nt,?,12µM*,?
